# Only some compounds are listed: those with a hit (about 7.9% of all), similar ones and a draw of the others.
# HCMV antiviral – human cytomegalovirus inhibition | HFF cells, HCMV-luciferase reporter, 72 h; hits give low values | activity change, negative = inhibition, % at 57.5 µM | 4.5% of 410,000 active; in the data active means activity change below about -60%; inconclusive means no clear call, values can overlap the other calls; inactive means above about -39%
#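 HFF cells seeded 16 h at 37C, treated with compounds, infected with luciferase-reporter HCMV at MOI 1 PFU/cell; luciferase read at 72 h post infection, normalized to buffer-only and Salinomycin controls.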
# FMDV inh – blocks foot and mouth disease virus | FMDV antiviral cell-based qHTS | Potency, µM (titrated, usually from 57.9 µM), usual class: inhibitors | 1.2% of 410,000 active | AID 1159524; calls by dose curve; tested in HEK293T cells; further: read-out not given here; nearly all actives have a fitted effect of over 45% in size
# HCV inh – blocks hepatitis C virus; Huh7.5.1 HCVcc-Cre infection, luciferase reporter, 44 h; Potency, µM (doses to about 41.8 µM), actives largely listed as inhibitors; 3.4% of 340,000 active; active means well fitted inhibition curve with a large enough effect; inconclusive means small, poorly fitted or top-dose-only effect, or another doubt; inactive means no such curve, though single readings can be large or run the other way
#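 Cells seeded at 1,000/well and cultured 4 h, then compounds added followed by HCVcc-Cre virus (~0.5 moi). After 44 h further culture, luciferase substrate was added, plates held 15 min at room temperature, and luminescence read for 15 sec.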
# LASV entry inh – inhibitors of Lassa virus binding or cell entry | 1.2% of 300,000 active | Lassa virus pseudotype entry inhibition, cell reporter | Potency, µM (series often up to 37.9 µM), hits mostly inhibitors; calls by dose curve; tested in HEK293 cells; further: nearly all actives have a fitted effect of over 50% in size
# MARV entry inh – blocks Marburg virus binding to or entry into cells; Marburg virus pseudotyped entry inhibition, cell reporter; Potency, µM (highest dose often 37.8 µM), usual class: inhibitors; 1.8% of 300,000 active; AID 540276; calls by dose curve; tested in HEK293 cells
# Numbers stand for hits; 0 = inactive; ? = inconclusive; - = no result given; ! = repeats disagree.
SMILES,HCMV antiviral,FMDV inh,HCV inh,LASV entry inh,MARV entry inh
COc1cc2c(c(OC)c1OC)-c1ccc(O)c(=O)cc1C(NC(C)=O)CC2 (stereo not drawn),-,0,0,0,?
CCOC(=O)Cn1nnnc1CN(Cc1cccs1)Cc1cc2cc(C)cc(C)c2[nH]c1=O,0,0,0,0,0
Cc1ccc(C(=O)c2coc3ccc(O)c(CN4CCN(C)CC4)c23)cc1,0,0,?,0,23µM
CCOC(=O)C1=Nc2ccccc2C1=[N+]=[N-],-100.4,0,?,?,?
Oc1ccc(C=NNc2ccccn2)c(O)c1,-98.8,0,?,?,?
COc1ccc(/C=C/C(O)=C2/C(=O)NC3(C)CC2c2ccccc2O3)c(OC)c1OC (stereo not drawn),-65.2,?,?,-,-
Cc1ccccc1CN1CCCN(Cc2ccc(Cl)cc2)S1(=O)=O,-60.0,0,0,?,0
O=C(Nc1ccc(N2CCOCC2)c(Cl)c1)c1ccc(Br)o1,0,0,10µM,?,0
O=C(O)c1cccc(-n2nc(-c3ccc(Cl)c([N+](=O)[O-])c3)c3ccccc3c2=O)c1,0,0,0,0,?
CCn1c(CSCc2ccc(C)cc2)nnc1SCC(=O)N1CCN(c2ccccc2)CC1,0,22µM,?,0,?
Cc1ccc2nc(N(CCCN(C)C)C(=O)c3sc4ccccc4c3Cl)sc2c1,-78,18µM,?,?,0
Clc1ccc(CNc2cc(-c3ccccc3)nc3nncn23)cc1,0,?,-,0,0
CC(=O)N1CCC[C@H]1C(=O)NCC1Cc2cc(F)cc(-c3ccc(F)c(C)c3)c2O1 (stereo partly drawn),-,0,-,-,-
Cc1nn(-c2ccccc2)c(C)c1CC(=O)NCC1Cc2cc(-c3cncnc3)ccc2O1 (stereo not drawn),-,0,-,-,-
COc1ccccc1NC(=O)COC(=O)C1CC2CCCC(C1)C2=O (stereo not drawn),0,0,0,0,0
COc1ccc(S(=O)(=O)N2CCOCC2)cc1NC(=O)CSc1nnnn1C1CC1,-60,0,0,0,0
CCOc1ccccc1C(=O)Nc1cc2c(cc1N1CCOCC1)n(C)c(=O)n2C,-112,0,-,0,0
O=[N+]([O-])c1nn(-c2ccc3c(c2)OCCO3)n(O)c1=NCCCO,0,0,11µM,0,?
CCOc1cc(/C=C2\C(=O)ON=C2C)ccc1OCc1ccccc1,-76,28µM,0,0,?
Cc1cc(-c2ccc(C)c(S(=O)(=O)NCc3cccc(Br)c3)c2)on1,-63!,0,0,0,-
CCOCCCNC(=O)c1cc(=O)n(Cc2cccc(C)c2)c2ccccc12,-62,0,0,-,?
COc1cc(S(=O)(=O)N2CCOCC2)ccc1NC(=O)COC(=O)CC12CC3CC(CC(C3)C1)C2,?,0,?,16µM,0
CCOC(=O)CC1C(=O)NCCN1S(=O)(=O)c1ccc(Cl)cc1 (stereo not drawn),0,0,0,0,0
O=C(NC1CC2CCCC(C1)N2C(=O)Nc1ccc(Cl)c(C(F)(F)F)c1)C1CC1 (stereo not drawn),0,?,0,0,0
NC(=O)c1cccc(-c2cnc(N)c(C(=O)c3cccnc3)n2)c1,-,0,?,-,-
SMILES,HCMV antiviral,FMDV inh,HCV inh,LASV entry inh,MARV entry inh
CC(=O)OC[C@H]1O[C@H](C#Cc2ccc(C)cc2C)C=C[C@@H]1OC(C)=O,-,-,-,-,0
C=CCN1C(c2ccc(Br)cc2)=CS/C1=C(/C#N)c1nnc(N2CCOCC2)n1-c1ccccc1,-80,?,?,?,?
COc1ccc(-c2csc(Nc3ccc(Oc4ccccc4)cc3)n2)cc1,-65,?,-,-,-
CCc1noc(C)c1C(=O)Oc1ccc(N(C)S(=O)(=O)c2ccccc2)cc1,0,18µM,?,?,?
Cc1ccc(S(=O)(=O)N2CCOCC2)cc1NC(=O)COC(=O)CNC(=O)c1ccccc1,0,0,0,0,0
CCCSc1nc2cc(OC)c(OC)cc2c(=N)n1CCCN1CCOCC1,0,0,11µM,?,14µM
CCC(C)NC(=O)c1cc2cc(S(=O)(=O)N3CCCCC3)ccc2n1C (stereo not drawn),0,?,-,0,-
CC1CCN(c2nc3ccc(C(=O)NCCCN4CCCCC4C)cc3s2)CC1 (stereo not drawn),0,?,?,-,-
Cc1cccc(C(=O)NNc2ncnc3c2cnn3-c2ccc(C)c(Cl)c2)c1,0,0,-,?,-
CC(=O)c1cn(CC(=O)Nc2ccccc2C(F)(F)F)c2ccccc12,?,?,0,-,-
CCc1cc(C(=O)NC2CCCc3c2cnn3-c2cccc(C)c2C)n(C)n1 (stereo not drawn),-86,28µM,?,?,?
CC(C)[C@H](NC(=O)c1cccc(S(=O)(=O)N2CCOCC2)c1)C(=O)Nc1nccs1,0,0,0,0,?
CCCN1C(=O)CC[C@@H](S(=O)(=O)c2ccccc2)[C@@H]1c1ccco1,0,-,-,-,-
CCOc1ccc(NC(=O)NCCCn2c(C)nc3cc(C)c(C)cc32)cc1,0,0,?,0,?
CC1(C)SC(=S)N(/N=C/c2cccnc2)C1N(O)C(=O)Nc1ccccc1 (stereo not drawn),0,0,0,-,0
O=C(CS(=O)(=O)c1ccccc1)CS(=O)(=O)c1ccccc1,0,-,-,-,-
CC(=O)C1=C(O)C2(C)c3c(O)c(C)c(O)c(C(C)=O)c3OC2CC1=O (stereo not drawn),?,10µM,-,-,-
CN(C)c1ccc(C(CNC(=O)c2ccco2)N2CCCC2)cc1 (stereo not drawn),0,0,0,-,-
Cc1cccc(NC(=O)c2ccc3c(=O)n4c(nc3c2)CCCCC4)n1,0,0,14µM,?,?
O=C(O)/C=C\C(=O)Nc1ccccc1C#Cc1ccccc1,0,0,11µM,0,0
COC(=O)[C@@H]1[C@@H](CO)[C@@H]2Cn3c(ccc(Br)c3=O)[C@@H]2N1CCc1ccccc1,0,-,-,-,-
C=C(C)CO[C@H]1C=C[C@@H](c2ccccc2)O[C@H]1CO,-,-,-,-,0
CCCC12CN3CC(C)(CN(C1)C3c1ccc(OCc3ccccc3)cc1)C2=O (stereo not drawn),0,0,-,0,0
COc1ccc2nc(NC(=O)C3CCCN(S(=O)(=O)c4cccs4)C3)sc2c1 (stereo not drawn),?,0,13µM,?,?
Cc1cccc(C)c1NS(=O)(=O)c1ccc(-c2cnc(C3CC3)o2)cc1,-,?,0,-,-
SMILES,HCMV antiviral,FMDV inh,HCV inh,LASV entry inh,MARV entry inh
O=C(Nc1ccc(OC(F)F)cc1)Nc1cccc(C(F)(F)F)c1,-80,0,?,?,?
CC(OC(=O)c1ccc(F)c(S(=O)(=O)N2CCOCC2)c1)C(=O)NC1CCCC1 (stereo not drawn),?,0,0,0,0
CCC(Oc1ccccc1)C(=O)N1CCN(C(=O)C(CC)Oc2ccccc2)CC1 (stereo not drawn),0,-,0,0,0
CC1(C(=O)NC2CCCCC2)Cc2ccccc2C(=O)N1Cc1ccccc1Cl (stereo not drawn),0,0,-,-,?
CN1CC=C2C(C#N)=C(N)C(C#N)(C#N)[C@H](c3ccncc3)[C@H]2C1,-,-,-,-,0
COc1ccc(CN2CCc3ccc(NC(=O)CCc4ccccc4OC)cc3C2)c(O)c1,-72.2,?,8.91µM,?,?
COc1cc(C=C2C(=O)OC(c3ccccc3)OC2=O)cc(Br)c1O (stereo not drawn),0,10µM,0,0,0
CCc1c(C)nc2nncn2c1NCc1ccc(Cl)cc1,-69,?,-,0,?
CCN(CC)CCCNC1=C(Cl)C(=O)c2ccccc2C1=O,-93.9,28.2µM,3.16µM,?,?
Cc1ccc(C(=O)NNc2c3ccccc3nc3ccccc23)cc1,0,0,11µM,0,?
O=C(Cc1nc2ccccc2[nH]1)N/N=C/c1ccccc1,0,0,0,0,0
O=C(CSc1nnc(SCc2cccc3ccccc23)s1)Nc1ccc(C(=O)O)cc1,0,0,0,0,0
COc1cc(C(=O)Oc2cccc(/C=N/NC(=O)c3cc(C)[nH]n3)c2)cc(OC)c1OC,0,0,?,?,?
CCCC(=O)NC1CCc2cc(OC)c(OC)c(OC)c2-c2ccc(OC)c(=O)cc21 (stereo not drawn),-91,0,?,?,?

# Compound activity from PubChem BioAssay.
